High-throughput results from PubChem BioAssay.
aSyn UTR act: Activators via SNCA 5'UTR binding, MLPCN. actives 7.1% (n = 300,000). alpha-synuclein 5'UTR reporter, activators screen. activity score, % (tested at 7.5 µM), hits read low; in the data active means activity score below about -60%
Hits are given with their value; – = inactive. These entries were drawn from the full list.

SMILES	aSyn UTR act
N/C(=N\OC(=O)c1cccnc1)c1ccc(Cl)cc1Cl	-152.7
Cc1onc(-c2c(Cl)cccc2Cl)c1C(=O)N/N=C(\N)COc1ccc(Cl)cc1	–
COc1ncnc2c1cnn2-c1ccccc1	-67.4
Cc1cc(N2CCOCC2)nc2ccc(NC(=O)CCC(=O)N3CCN(c4cccc(C(F)(F)F)c4)CC3)cc12	-72
O=C(CCC1CCCC1)Nc1ccc(Br)cn1	-196.6
Oc1cccc(/C=N/Nc2cccc3cccnc23)c1	-142.5
Cc1cccc(C)c1OCc1cc(C(=O)N2CCC(c3ccncc3)CC2)no1	-93.3
Oc1ccc(C=Nc2ccccc2-c2nc3ccccc3[nH]2)c(O)c1	-125
CN(C)c1nc(F)c(F)c(S(=O)(=O)c2ccccc2)c1F	-93.9
CC1CCC/C=C/C(=O)c2c(O)cc(O)cc2CC(=O)O1 (stereo not drawn)	-153
O=C(Nc1ccc([N+](=O)[O-])cc1)Nc1ccc2c(c1)OCCO2	-92
CCCN1CCC(=O)N([C@H](CSc2ccc(C)cc2)CC(C)C)CC1	-175
O=C(Cc1ccccc1)Nc1nc(-c2cccs2)cs1	-136
O=C(Nc1ccc2c(c1)CCC2)Nc1ccccc1Cl	-110.2
Cc1c(C(=O)N2CCc3ccccc3C2)oc2ccccc12	-98.0
Cc1nn(C(=O)c2cccs2)c(N)c1-c1ccccc1	-125
O=C(Nc1nc2ccccc2[nH]1)c1cccs1	-91
Cc1cc(CN(C)C(=O)CCc2nnc(Cc3cccc(C(F)(F)F)c3)o2)on1	-79.0
O=C(/C=C/c1ccc(Br)cc1)NC(=O)c1ccccc1O	-162
O=C1CC(c2ccc3c(c2)OCCO3)Oc2ccc([N+](=O)[O-])cc21 (stereo not drawn)	-163.4
Cn1c(CN2CCCCC2)nc2cc(NC(=O)c3cccs3)ccc21	-67.7
COc1ccc(Nc2nc3ccc(OC)cc3s2)cc1	-119.7
C/C(=N\Nc1ccc(F)cc1F)c1cccs1	-87.6
Cc1cccc(NC(=O)CSc2nc(C)c(CC(=O)c3ccc(Br)cc3)c(C)c2C#N)c1C	–
CN1CCN(C2=C(Cl)C(=O)N(C3CCCCC3)C2=O)CC1	-84
SMILES	aSyn UTR act
CCCC(=O)Nc1ccc2oc(-c3cccnc3)nc2c1	-79.8
Nc1cccn2c(-c3ccc(Cl)cc3)cnc12	-259.6
O=C(Nc1nnc(SCc2ccc(F)cc2)s1)c1ccccn1	–
COc1ccc2oc(=N)c(C(=O)Nc3cccc(C)c3C)cc2c1	-158
CC(=O)Oc1oc(-c2ccccc2)nc1/C=N/c1ccccn1	-71.6
CC(C)=C(NC(=O)c1ccccc1)C(=O)N/N=C/c1ccc(O)cc1	-128
COc1cccc(C(=O)Nc2ccc(C)cc2)c1	-127
O=C(Nc1cccc(-c2nc3ccccc3s2)c1)c1cccs1	-63.4
CCS(=O)(=O)c1ccc(OC)c(N=Nc2ccc(O)c3ncccc23)c1	–
Cc1ccc2c(CC(=O)Nc3sccc3C(N)=O)coc2c1	-183
O=C(Nc1ccccc1)Nc1cccc(C(F)(F)F)c1	-73.1
CC(Cc1cccs1)NC(=O)Nc1cccc(Cl)c1 (stereo not drawn)	-62.5
Cc1cc(Cl)c2oc(C(=O)N3CCN(c4ccncc4)CC3)c(C)c2c1	–
O=C(O)c1cc(N/N=C/c2cccs2)ccc1Cl	-253
CCC1=[N+](CC(=O)c2ccc(C)cc2)CCn2c(C)ccc21	-193.7
c1ccc(COc2ccc(-c3csnn3)cc2)cc1	-185.2
CCOc1ccc(NC(=O)c2ccccc2SC)cc1	-110
O=C1N=C(N2CCOCC2)SC1=C1CCCCC1	-85.2
COc1ccc(NC(=O)NC2CCCCCCC2)cc1	-139
Cc1cccc(C)c1OCc1cc(C(=O)NC2CCC2)no1	-65.6
C(=N\Nc1nc2ccccc2[nH]1)/c1ccccn1	–
C=C(C)c1cccc(C(C)(C)NC(=O)Nc2ccc(C)cn2)c1	-90.9
CN(c1ccc(C(=O)Nc2cccc(O)c2)cc1)S(=O)(=O)c1ccccc1	-105
O=C(Nc1ccc(NC(=O)c2cccs2)c(Cl)c1)c1ccco1	-123
COc1cc2sc3ccc(-c4ccc(N(C)C)nc4)cc3c(=O)c2cc1OC	-141.4
SMILES	aSyn UTR act
Cc1cc(N2CCN(c3ccc(F)cc3)CC2)nc2cc(O)ccc12	-66
C/C(=N/NC(=O)c1cc(C2CC2)[nH]n1)c1cccs1	–
COC(=O)c1ccc2c(=O)n3c(nc2c1)SCC(c1ccccc1)=N3	-112.3
O=C(Cc1cccs1)Nc1nc2ccccc2s1	-82.2
Cc1cc(C)n2nc(C(=O)Nc3nccs3)nc2n1	-111.5
O=C(NNC(=S)Nc1ccccc1)c1ccc2ncccc2c1	-97.2
COc1ccc(C(=O)CCNc2cccc(Cl)c2)cc1	-113.7
O=C(COC(=O)c1cccs1)c1ccc2c(c1)OCCO2	-176
CC(C)Cc1cc(C(=O)NCc2ccco2)no1	-92
Cc1ccc(/C=C/C(=O)c2ccc(C)cc2)cc1	-150
N#Cc1cc2ccc(N3CCOCC3)cc2cc1C#N	-72.6
c1ccc(Nc2cccc(Nc3ccccc3)n2)cc1	-125
Cc1ccc2nc(NC(=O)CN3C(=O)NC4(CCCCC4)C3=O)sc2c1	-82.4
O=S(=O)(c1ccc(-c2nc3ccccc3s2)cc1)N1CCCC1	-117.9
CC(C)(C)c1ccc(S(=O)(=O)CCc2ccccn2)cc1	-95.9
Cc1nc2ccccn2c1C(=O)N/N=C/c1ccc([N+](=O)[O-])o1	-81.4
CCSc1nsc(NC(=O)Nc2ccccc2F)n1	-183
O=C(CSCC(=O)Nc1nc(-c2ccc3c(c2)OCO3)cs1)Nc1nccs1	-111
CC1CCC(=O)N(CCSc2ccccc2)CC1 (stereo not drawn)	-116
O=C1NC(=O)/C(=C/c2ccc(-c3cccc([N+](=O)[O-])c3)o2)S1	-126
CC(C)(C)C1CCC(=O)N(CCSc2ccccc2)CC1 (stereo not drawn)	-145
c1ccc(-n2ncc3c(NCC4CCCO4)ncnc32)cc1 (stereo not drawn)	-132
CCOc1ccc(NC(=O)CN(c2ccc(OC)cc2)S(C)(=O)=O)cc1	-138
Cc1cc(Cl)ccc1OCC(=O)Nc1ccncc1	-81.4
CCOc1ccc(C2Sc3ccccc3NC3=C2C(=O)OC3)cc1 (stereo not drawn)	-78.1
SMILES	aSyn UTR act
COc1ccc2nc(NC(=O)CSc3cn[nH]n3)sc2c1	-67.6
COc1ccccc1-n1cnc2cc(NC(=O)c3ccco3)ccc21	-87.3
CN1CCN(c2ccc(NC(=O)N3CCc4ccccc43)cc2)CC1	–
Cc1cccc2nc(COc3ccc4ccccc4c3Br)cn12	-203
O=C(Cc1ccc(Cl)cc1)Nc1ccc(Br)cc1	-67.3
Cc1ccc(Nc2nc(-c3ccncc3)cs2)cc1	-331.1
CCCN1C/C(=C/c2ccc3c(c2)OCO3)C(=O)/C(=C/c2ccc3c(c2)OCO3)C1	-105.4
CC1CCN(C(=O)CSCc2ccc(Cl)cc2)CC1	-95
CCOc1ccc2nc(NC(=O)CSc3nc(SC)ns3)sc2c1	-167.1
CCCn1c(=N)c(C(=O)NC2CCCC2)cc2c(=O)n3cccc(C)c3nc21	-67
CCOc1ccc(Nc2ncnc3c2nnn3Cc2ccccc2)cc1	-79
CC(C)(C)C1CCC(=O)N(CCOc2ccccc2)CC1 (stereo not drawn)	-101
CCOc1nc(NCc2ccco2)nc(Nc2ccccc2F)n1	-108
Cc1c(/C=C/C(=O)c2ccc(O)cc2)cnn1C	-146
Cc1ccc2cc(NC(=O)c3cccc(F)c3)ccc2n1	-78.8
Nc1ccc(C(=O)OCC(=O)N2CCOCC2)cc1[N+](=O)[O-]	-71
CCc1ccc2nc(NC(=O)CCCc3cccs3)sc2c1	-81.2
